Test results: PubChem BioAssay (NCATS)
“And” between values parts separate entries of the source, which are not always exact repeats. Equal values may be shown once. Inconclusive results are not listed. A call without a number means that no potency is given here. The source made the active and inactive calls. Unless noted, calls follow the shape of the full dose curve.

Key:
[1] = Cell Viability - HepG2 (AID 433); details: qHTS;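 also: potency is read from the fitted curve at half-maximal effect; potency for ATP loss meaning cytotoxicity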
How it was run: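 Cytotoxicity is scored as loss of intracellular ATP in HepG2 cells exposed to compounds for 40 h. Concentration-response curves, normalized to DMSO and 100 uM tamoxifen, give AC50 values.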

[2] = target: Estrogen receptor (Homo sapiens) (UniProt P03372); test: qHTS assay for small molecule antagonists of estrogen receptor alpha signaling (AID 588513; active = well fitted curve in the direction sought with a large enough effect in the signal ratio, with a control signal flat, not every such curve was filed as active; the % refers to the signal ratio); details: ER-alpha-UAS-bla HEK293, beta-lactamase ratio, antagonist mode; series mostly up to 76.9 µM
Estrogen receptor (Homo sapiens), sequence (P03372 whole entry, looked up): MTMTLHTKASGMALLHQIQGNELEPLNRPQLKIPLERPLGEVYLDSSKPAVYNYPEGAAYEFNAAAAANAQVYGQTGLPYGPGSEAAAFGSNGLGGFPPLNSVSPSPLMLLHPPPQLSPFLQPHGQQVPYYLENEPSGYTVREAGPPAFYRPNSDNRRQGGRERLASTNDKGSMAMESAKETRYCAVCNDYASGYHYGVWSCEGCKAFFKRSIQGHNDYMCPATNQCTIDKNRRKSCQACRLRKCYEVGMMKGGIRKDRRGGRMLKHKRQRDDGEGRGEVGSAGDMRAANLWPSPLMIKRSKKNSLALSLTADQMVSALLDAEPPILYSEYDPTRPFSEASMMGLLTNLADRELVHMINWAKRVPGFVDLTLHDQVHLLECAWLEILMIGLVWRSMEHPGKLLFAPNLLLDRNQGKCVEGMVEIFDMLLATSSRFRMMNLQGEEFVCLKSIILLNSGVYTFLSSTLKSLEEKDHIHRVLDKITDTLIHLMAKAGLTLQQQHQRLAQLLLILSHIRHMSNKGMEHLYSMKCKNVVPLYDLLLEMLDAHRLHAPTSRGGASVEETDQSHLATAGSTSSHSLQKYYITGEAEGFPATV
How it was run: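 Cells were plated at 5000/well and incubated 4 h at 37 C. Compounds were added as 1:2 dilution series, duplicates. 17-beta-estradiol (0.5nM final) was added for 18 h before CCF4 detection.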

[3] = target: Estrogen receptor (Homo sapiens) (UniProt P03372); test: qHTS assay for small molecule agonists of estrogen receptor alpha signaling (AID 588514); details: ER-alpha-UAS-bla HEK293, beta-lactamase ratio, 18 h; series mostly up to 76.8 µM; also: nearly all actives have a fitted effect of over 70% in size
How it was run: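 Fluorescence from CCF4 cleavage reports ER-alpha-driven beta-lactamase expression in HEK 293 cells treated 18 hrs at 37 C. Data normalized to 17-beta-estradiol (20 nM) and DMSO, fitted to Hill equation.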

[4] = target: Bile acid receptor (Homo sapiens) (UniProt Q96RI1); test: qHTS assay for small molecule agonists of farnesoid X receptor signaling (AID 588527); details: HEK293T FXR-UAS-bla, beta-lactamase ratio, 16 h; stronger effect = higher value
Bile acid receptor (Homo sapiens), sequence (Q96RI1 whole entry, looked up): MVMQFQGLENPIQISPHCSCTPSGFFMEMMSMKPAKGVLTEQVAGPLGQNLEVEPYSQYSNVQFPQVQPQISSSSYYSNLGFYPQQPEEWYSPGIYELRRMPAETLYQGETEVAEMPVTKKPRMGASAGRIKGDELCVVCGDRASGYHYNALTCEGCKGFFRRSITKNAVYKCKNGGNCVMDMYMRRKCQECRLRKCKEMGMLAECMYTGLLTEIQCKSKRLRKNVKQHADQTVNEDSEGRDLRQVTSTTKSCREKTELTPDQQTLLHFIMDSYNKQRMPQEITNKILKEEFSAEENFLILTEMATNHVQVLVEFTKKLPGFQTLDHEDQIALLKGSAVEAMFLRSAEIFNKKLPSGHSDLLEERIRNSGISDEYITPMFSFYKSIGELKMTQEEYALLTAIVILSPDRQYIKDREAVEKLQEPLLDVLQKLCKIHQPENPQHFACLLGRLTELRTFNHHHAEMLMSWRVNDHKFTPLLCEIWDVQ
How it was run: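 Read-out: beta-lactamase reporter fluorescence with CCF4 substrate in GeneBLAzer FXR-UAS-bla HEK293T cells, after 16 h compound exposure at 37 C. Response scaled between DMSO basal (0%) and chenodeoxycholic acid at 100 uM (100%).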

[5] = target: Glucocorticoid receptor (Homo sapiens) (UniProt P04150); test: qHTS assay for small molecule agonists of glucocorticoid receptor signaling (AID 588532; active = well fitted curve in the direction sought with a large enough effect in the signal ratio, with a control signal flat; the % refers to the signal ratio); details: HeLa MMTV-bla, beta-lactamase ratio, agonist, 18 h; stronger effect = higher value; percent of dexamethasone control, DMSO zero
Glucocorticoid receptor (Homo sapiens), sequence (P04150 whole entry, looked up): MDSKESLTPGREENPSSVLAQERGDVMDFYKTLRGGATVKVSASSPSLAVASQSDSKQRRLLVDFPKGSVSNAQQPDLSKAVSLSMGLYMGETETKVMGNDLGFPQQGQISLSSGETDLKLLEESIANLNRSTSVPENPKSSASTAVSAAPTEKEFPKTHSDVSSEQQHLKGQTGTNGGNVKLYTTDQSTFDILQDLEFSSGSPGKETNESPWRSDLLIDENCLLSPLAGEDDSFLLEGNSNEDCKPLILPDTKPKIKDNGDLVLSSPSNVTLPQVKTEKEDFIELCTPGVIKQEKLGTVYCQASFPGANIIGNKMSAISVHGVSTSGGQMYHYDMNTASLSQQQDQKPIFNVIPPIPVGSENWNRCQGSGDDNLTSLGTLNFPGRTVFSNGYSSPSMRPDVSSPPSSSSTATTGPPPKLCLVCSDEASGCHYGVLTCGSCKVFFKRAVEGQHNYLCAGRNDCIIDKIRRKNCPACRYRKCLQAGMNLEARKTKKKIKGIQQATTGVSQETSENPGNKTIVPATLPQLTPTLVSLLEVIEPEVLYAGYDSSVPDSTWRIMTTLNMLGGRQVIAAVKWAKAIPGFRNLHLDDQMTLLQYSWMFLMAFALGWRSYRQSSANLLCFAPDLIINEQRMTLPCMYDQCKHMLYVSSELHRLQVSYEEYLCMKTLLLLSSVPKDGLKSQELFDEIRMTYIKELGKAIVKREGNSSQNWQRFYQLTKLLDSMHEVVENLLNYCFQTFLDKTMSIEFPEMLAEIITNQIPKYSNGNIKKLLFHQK
How it was run: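 Cells were plated and rested 3-5 h at 37 C, compounds were added in titration and incubated 18 h, then CCF4 substrate was loaded for 2 h at RT before reading blue/green fluorescence. EC50 came from Hill-equation fitting.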

[6] = qHTS assay for small molecule antagonists of peroxisome proliferator-activated receptor delta signaling (AID 588535; active = well fitted inhibition curve with a large enough effect in the signal ratio, with a control signal flat, not every such curve was filed as active; the % refers to the signal ratio;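 as to max response: cells co-treated with a PPAR-delta agonist as stimulator during compound exposure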); details: HEK293T PPARd-UAS-bla, beta-lactamase FRET ratio, 18 h; 460 nm channel
How it was run: (§1)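 Beta-lactamase reporter read-out (405 nm excitation, 460/530 nm emission) after CCF4 loading for 2 hrs at RT. HEK293T PPAR-delta-UAS-bla cells, 2% charcoal/dextran FBS, compounds for 18 hrs at 37 C. Hill fit gave IC50 and efficacy.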

[7] = target: Peroxisome proliferator-activated receptor delta (Homo sapiens) (UniProt Q03181); test: as above; details: HEK293T PPARd-UAS-bla, beta-lactamase FRET ratio, 18 h; series mostly up to 76.7 µM
Peroxisome proliferator-activated receptor delta (Homo sapiens), sequence (Q03181 whole entry, looked up): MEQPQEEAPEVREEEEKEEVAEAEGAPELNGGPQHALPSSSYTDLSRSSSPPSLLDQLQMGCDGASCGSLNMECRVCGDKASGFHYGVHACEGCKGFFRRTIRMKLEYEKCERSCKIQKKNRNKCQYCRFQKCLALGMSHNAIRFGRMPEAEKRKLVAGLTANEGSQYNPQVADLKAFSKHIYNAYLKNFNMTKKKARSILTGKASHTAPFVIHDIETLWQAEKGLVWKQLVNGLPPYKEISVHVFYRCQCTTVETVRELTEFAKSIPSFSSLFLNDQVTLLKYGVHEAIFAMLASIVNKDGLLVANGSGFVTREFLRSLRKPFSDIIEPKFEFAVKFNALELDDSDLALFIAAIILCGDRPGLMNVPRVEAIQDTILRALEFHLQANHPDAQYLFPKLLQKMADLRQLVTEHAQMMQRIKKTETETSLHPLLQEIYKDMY
How it was run: as §1

[8] = target: Peroxisome proliferator-activated receptor gamma (Homo sapiens) (UniProt P37231); test: qHTS assay for small molecule agonists of peroxisome proliferator-activated receptor gamma signaling (AID 588536; active = well fitted curve in the direction sought with a large enough effect in the signal ratio, with a control signal flat, not every such curve was filed as active; the % refers to the signal ratio); details: HEK293 PPARg-UAS-bla, beta-lactamase ratio, 16 h, percent of rosiglitazone response, DMSO as zero; series mostly up to 76.7 µM
Peroxisome proliferator-activated receptor gamma (Homo sapiens), sequence (P37231 whole entry, looked up): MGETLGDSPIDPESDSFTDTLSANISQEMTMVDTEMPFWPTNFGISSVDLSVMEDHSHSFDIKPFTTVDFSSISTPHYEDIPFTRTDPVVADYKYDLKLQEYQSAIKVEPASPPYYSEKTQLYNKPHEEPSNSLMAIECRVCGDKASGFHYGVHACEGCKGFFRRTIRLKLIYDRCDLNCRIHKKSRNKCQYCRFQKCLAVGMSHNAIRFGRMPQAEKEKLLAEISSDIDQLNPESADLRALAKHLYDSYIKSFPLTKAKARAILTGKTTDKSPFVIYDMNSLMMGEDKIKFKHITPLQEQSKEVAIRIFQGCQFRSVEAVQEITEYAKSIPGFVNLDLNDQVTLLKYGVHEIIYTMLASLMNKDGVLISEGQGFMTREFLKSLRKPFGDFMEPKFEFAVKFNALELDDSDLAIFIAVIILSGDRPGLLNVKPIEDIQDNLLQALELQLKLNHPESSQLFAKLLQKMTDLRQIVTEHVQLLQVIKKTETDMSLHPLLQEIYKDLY
How it was run: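 Beta-lactamase reporter read-out: CCF4 fluorescence (ex 405, em 460/530 nm) after 2 h at RT. HEK293 GeneBLAzer cells were treated for 16 h at 37 C. Hill fits gave EC50 and efficacy versus 2 uM rosiglitazone (100%) and DMSO (0%).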

[9] = target: Thyroid hormone receptor beta (Homo sapiens) (UniProt P10828); test: qHTS assay for small molecule agonists of thyroid hormone receptor beta signaling (AID 588545); details: TR-UAS-bla GripTite HEK 293, beta-lactamase ratio, agonist mode, 18 h; series mostly up to 76.7 µM
Thyroid hormone receptor beta (Homo sapiens), sequence (P10828 whole entry, looked up): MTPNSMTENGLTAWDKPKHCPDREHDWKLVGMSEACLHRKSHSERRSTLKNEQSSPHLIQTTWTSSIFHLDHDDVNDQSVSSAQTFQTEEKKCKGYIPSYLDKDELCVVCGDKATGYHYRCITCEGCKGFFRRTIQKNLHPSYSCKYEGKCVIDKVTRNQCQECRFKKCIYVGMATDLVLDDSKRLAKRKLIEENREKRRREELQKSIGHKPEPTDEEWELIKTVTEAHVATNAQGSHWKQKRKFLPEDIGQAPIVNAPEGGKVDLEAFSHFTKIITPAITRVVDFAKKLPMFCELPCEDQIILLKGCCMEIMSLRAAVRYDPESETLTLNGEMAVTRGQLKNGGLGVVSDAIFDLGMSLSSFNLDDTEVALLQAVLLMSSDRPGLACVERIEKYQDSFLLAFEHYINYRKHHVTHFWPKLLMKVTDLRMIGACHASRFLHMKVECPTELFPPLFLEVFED
How it was run: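 Beta-lactamase reporter activity under TR response element control is measured in HEK 293 cells after 18 hrs compound exposure. Signal is ratiometric CCF4 fluorescence, 460/530 nm.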

[10] = qHTS assay for environmental chemicals that activate the Aryl hydrocarbon Receptor (AhR) signaling pathway (AID 651777; active = well fitted curve in the direction sought with a large enough effect; an effect the other way counts as inactive or inconclusive; also: nearly all actives have a fitted effect of over 15% in size; also: potency is read from the fitted curve at half-maximal effect); details: 1A2-DRE human hepatoma cells, luciferase, 24 h; activation: stronger effect = higher value
How it was run: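 Human hepatoma 1A2-DRE cells stably carrying a DRE/CYP1A2 promoter–luciferase reporter, 1,200 cells/well, exposed to compound 24 hr at 37 C. Luciferase read by One-Glo luminescence after 30 min at room temperature; increased signal marks AhR activation.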

[11] = qHTS assay for small molecule agonists of the antioxidant response element (ARE) signaling pathway measured by Nrf2-dependant transcriptional activity (AID 720636; active = well fitted curve in the direction sought with a large enough effect in the repeat runs; an effect the other way counts as inactive or inconclusive); details: ARE-luc HepG2, Nrf2 luciferase reporter, 16 h; series mostly up to 92.4 µM
How it was run: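 ARE-luc HepG2 cells carrying an Nrf2-responsive luciferase reporter, in medium with 1% dialyzed FBS, exposed to compound for 16 hr at 37 C, 5% CO2. Luminescence read 30 min after ONE-Glo addition.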

[12] = Cell Viability - Jurkat (AID 426;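 active = dose-dependent loss of cell ATP signal giving a full or clear fitted curve, ranked by lower potency value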;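 also: potency is read from the fitted curve at half-maximal effect; cells exposed to compound for 40 hours at 37 °C before ATP read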); details: qHTS
How it was run: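 Cytotoxicity was scored as loss of cellular ATP, measured by luciferase-based luminescence, in Jurkat clone E6-1 cells after 40 h compound treatment; tamoxifen and doxorubicin served as positive controls.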

[13] = Cell Viability - H-4-II-E (AID 543; active = well fitted curve in the direction sought with a large enough effect; an effect the other way counts as inactive or inconclusive; also: nearly all actives have a fitted effect of over 35% in size; also: potency is read from the fitted curve at half-maximal effect); details: H-4-II-E rat hepatoma viability; series mostly up to 92.2 µM
How it was run: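 AC50 from Hill-modelled qHTS concentration-response curves. H-4-II-E rat hepatoma cells in complete medium, 40 hr exposure at 37 °C, viability by CellTiter-Glo ATP luminescence.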

[14] = Cell Viability - LYMP2-022 (AID 987; active = well fitted curve in the direction sought with a large enough effect; an effect the other way counts as inactive or inconclusive; also: nearly all actives have a fitted effect of over 55% in size; also: potency is read from the fitted curve at half-maximal effect); details: LYMP2-022 lymphoblastoid cell viability; series mostly up to 92.2 µM
How it was run: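 In this qHTS cytotoxicity screen, compound titrations were incubated 24 hr at 37 C with human lymphoblastoid cells in complete medium. Luciferase-based ATP luminescence provided the viability signal.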

[15] = Cell Viability - LYMP2-024 (AID 988; active = well fitted curve in the direction sought with a large enough effect; an effect the other way counts as inactive or inconclusive; also: nearly all actives have a fitted effect of over 60% in size); details: LYMP2-024 lymphoblastoid cell viability; series mostly up to 92.2 µM
How it was run: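 Cells at 2500 per well received compound for 24 hr after a 5 hr settling period. Viability was scored by CellTiter-Glo luminescence, with AC50 from Hill fits.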

[16] = target: Glucocorticoid receptor (Homo sapiens) (UniProt P04150); test: qHTS assay for small molecule antagonists of glucocorticoid receptor signaling (AID 588533; active = well fitted inhibition curve with a large enough effect in the signal ratio, with a control signal flat, not every such curve was filed as active; the % refers to the signal ratio;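 also: cells stimulated with 2 nM dexamethasone as agonist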); details: HeLa MMTV-bla, GRE beta-lactamase ratio, antagonist mode, 18 h; series mostly up to 76.8 µM
How it was run: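 Antagonist-mode qHTS: compound titrations added to GRE-bla HeLa cells, then dexamethasone 2 nM final; 18 h, 37 C. CCF4 FRET fluorescence normalized to dexamethasone and DMSO; IC50 from Hill fit.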

[17] = target: Vitamin D3 receptor (Homo sapiens) (UniProt P11473); test: qHTS assay for small molecule agonists of vitamin D receptor signaling (AID 588543); details: HEK293T VDR-UAS-bla, beta-lactamase ratio, 16 h; series mostly up to 76.8 µM
Vitamin D3 receptor (Homo sapiens), sequence (P11473 whole entry, looked up): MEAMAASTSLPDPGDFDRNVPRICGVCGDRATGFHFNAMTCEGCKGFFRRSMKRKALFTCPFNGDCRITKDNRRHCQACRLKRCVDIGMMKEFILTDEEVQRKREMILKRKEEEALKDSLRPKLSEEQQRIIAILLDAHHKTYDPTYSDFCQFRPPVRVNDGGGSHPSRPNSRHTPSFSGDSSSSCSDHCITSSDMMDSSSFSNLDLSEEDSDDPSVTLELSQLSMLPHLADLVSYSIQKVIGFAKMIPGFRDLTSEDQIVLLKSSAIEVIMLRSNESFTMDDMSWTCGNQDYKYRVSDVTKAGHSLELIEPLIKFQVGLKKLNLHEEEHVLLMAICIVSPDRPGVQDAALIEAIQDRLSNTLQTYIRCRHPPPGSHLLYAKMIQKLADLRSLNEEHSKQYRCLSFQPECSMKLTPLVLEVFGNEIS
How it was run: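 qHTS in agonist mode: compound titrations stimulate a VDR-driven β-lactamase reporter in HEK293T cells over 16 h at 37 °C. Response normalized to 50 nM 1α,25-dihydroxyvitamin D3 = 100%, DMSO = 0%; Hill fitting gives EC50 and maximal response.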

[18] = qHTS assay for small molecule activators of the p53 signaling pathway (AID 651743; active = well fitted activation curve with a large enough effect in the signal ratio, not every such curve was filed as active; the % refers to the signal ratio; also: potency is read from the fitted curve at half-maximal effect); details: HCT-116 p53RE-bla, beta-lactamase FRET ratio, 16 h; activation: stronger effect = higher value
How it was run: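 Reporter: beta-lactamase driven by p53 response elements, stably integrated in HCT-116 cells. Cells seeded at 4,000/well, 5 h preincubation, compound (DMSO) 16 h at 37 C; B/G FRET substrate 2 h RT; fluorescence intensity read.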

[19] = Cell Viability - NIH 3T3 (AID 541; active = well fitted curve in the direction sought with a large enough effect; an effect the other way counts as inactive or inconclusive; also: nearly all actives have a fitted effect of over 25% in size; also: potency is read from the fitted curve at half-maximal effect); details: NIH 3T3 cell viability, qHTS; activity change, negative = cytotoxicity: at 92.2 µM (top of the series)
How it was run: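 In this cytotoxicity screen, acute toxicity is scored as an ATP drop measured by CellTiter-Glo in NIH 3T3 fibroblasts following a 40 hr, 37 °C incubation with compound.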

[20] = Cell Viability - MRC5 (AID 434); details: MRC5 lung fibroblast viability, qHTS;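 also: potency is read from the fitted curve at half-maximal effect; cells exposed to compound for 40 hours at 37 °C; potency reflects cytotoxicity seen as loss of intracellular ATP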
How it was run: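 ATP luminescence read-out (CellTiter-Glo, 20 min RT) after 40 hr, 37 °C compound exposure of 1500 MRC5 cells/well. Data normalized to DMSO (basal) and 100 uM tamoxifen (100% inhibition); AC50 from standard Hill equation.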

N#CC(Br)Br
Potency [1]: > 92 µM (inactive)
Potency [2]: inactive
Potency [3]: inactive
activation [4]: -0.424% (inactive)
activation [5]: -5.99% (inactive)
max response [6]: -6.9%
outcome [7]: inactive
outcome [8]: inactive
Potency [9]: inactive
activation [10]: 1.38% (inactive)
Potency [11]: inactive

Cl/C=C\Cl
Potency [12]: > 92 µM (inactive)
Potency [13]: inactive
Potency [14]: inactive
Potency [15]: inactive
Potency [2]: inactive
Potency [3]: inactive
activation [5]: 16.7% (inactive)
outcome [16]: inactive
max response [6]: -22.4%
outcome [7]: inactive
outcome [17]: inactive
Potency [9]: inactive
activation [18]: 1.35% (inactive)
activation [10]: 0.819% (inactive)
Potency [11]: inactive

Brc1ccc(Oc2ccc(Br)cc2Br)c(Br)c1
Potency [1]: > 92 µM (inactive)
Potency [19]: inactive
Potency [13]: inactive
Potency [14]: inactive
Potency [15]: inactive
Potency [2]: inactive
Potency [3]: inactive
activation [4]: -1.06% (inactive)
outcome [17]: inactive
Potency [9]: inactive
activation [18]: 2.43% (inactive)
activation [10]: 7.07% (inactive)
Potency [11]: inactive

c1ccc2c(c1)-c1cccc3c1c-2cc1ccccc13
Potency [2]: inactive
Potency [10]: 10 µM (active)

C=CC(=O)OCCO
Potency [1]: > 92 µM (inactive)
Potency [20]: > 92 µM (inactive)
Potency [19]: 31.6 µM (active)
max response [6]: -1.31%
outcome [7]: inactive
activation [18]: 1.07% (inactive)
Potency [11]: inactive

[C-]1=CC=CC1.[C-]1=CC=CC1.[Cl-].[Cl-].[Ti+4]
Potency [12]: 55.7 µM (active)
activity change, negative = cytotoxicity [19]: -86.5% (active)
outcome [17]: inactive
activation [10]: 0.145% (inactive)

Nc1ccc(-c2ccc(N)c(Cl)c2)cc1Cl
Potency [12]: 19 µM (active)
Potency [1]: > 92 µM (inactive)
Potency [19]: 15.8 µM (active)
Potency [13]: 31.6 µM (active)
Potency [15]: inactive
activation [5]: -5.3% (inactive) and -4.62% (inactive)
outcome [8]: inactive
outcome [17]: inactive
Potency [9]: inactive
activation [18]: 14% (inactive) and 23.3% (inactive)
Potency [10]: 44.7 µM (active)

N#C/C=C/C#N
Potency [12]: 20.8 µM (active)
Potency [1]: > 92 µM (inactive)
activity change, negative = cytotoxicity [19]: -156% (active)
Potency [13]: 50.1 µM (active)
Potency [14]: 15.8 µM (active)
Potency [2]: inactive
outcome [16]: inactive
outcome [17]: inactive
activation [10]: 5.04% (inactive)

O=[N+]([O-])c1cccc(CCl)c1
Potency [20]: > 92 µM (inactive)
outcome [16]: inactive
outcome [17]: inactive
Potency [9]: inactive
Potency [11]: inactive

Oc1cc(Cl)c(Cl)c(Cl)c1
Potency [1]: 59.9 µM (active)
Potency [13]: 63.1 µM (active)
activation [4]: 3.7% (inactive)
outcome [17]: inactive
activation [10]: 1.76% (inactive)
Potency [11]: inactive

Oc1cc(Cl)c(Cl)c(Cl)c1Cl
Potency [12]: 54.1 µM (active)
Potency [1]: 53.3 µM (active)
Potency [14]: inactive
Potency [15]: inactive
activation [5]: 5.92% (inactive)
Potency [9]: inactive
Potency [18]: 39.8 µM (active)
Potency [11]: inactive

Clc1ccc(C(c2ccccc2Cl)C(Cl)(Cl)Cl)cc1 (stereo not drawn)
Potency [1]: > 92 µM (inactive)
Potency [20]: > 92 µM (inactive)
Potency [14]: inactive
Potency [15]: inactive
activation [5]: 1.13% (inactive)
outcome [16]: inactive
outcome [8]: inactive
outcome [17]: inactive
Potency [9]: inactive
activation [10]: -0.21% (inactive) and -0.331% (inactive)
Potency [11]: inactive

CN(C)c1ccc(N=Nc2ccccc2)cc1
Potency [20]: > 92 µM (inactive)
Potency [14]: inactive
Potency [15]: inactive
activation [4]: -4.32% (inactive)
activation [5]: 0.929% (inactive)
max response [6]: -40.3%
outcome [7]: inactive
outcome [8]: inactive
outcome [17]: inactive
activation [18]: -7.04% (inactive)
Potency [10]: 44.7 µM (active)
